KKLEB cytotox – CF airway cell cytotoxicity counter-screen | hit rate 0.36% among 360,000 | KKLEB CF airway cells viability, ATPlite luminescence, overnight; active compounds read low; cells stimulated with P. aeruginosa culture filtrate | activity change (cytotoxicity), % at 5 µM;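 active = corrected activity change at or below -50% at 5 µM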
CF NFkB inh – inhibitors of cystic fibrosis induced NF-kB. KKLEB NF-kB-GFP reporter, PAF-induced, GFP fluorescence overnight. inhibition, % at 5 µM. hit rate 0.86% among 360,000;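 active = at least 50% inhibition at 5 µM, scaled per plate between neutral and stimulator controls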;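 note: PAF is a Pseudomonas aeruginosa culture filtrate used as stimulus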
Peg3 promoter – inhibitors of Peg3 promoter; HeLa PEG-Prom luciferase reporter, luminescence, overnight; inhibition, % at 20 µM; hit rate 1.7% among 360,000;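 active = inhibition of at least 50% at 20 µM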
Shn3 inh set2 – inhibitors of Schnurri-3 3'UTR reporter in osteoblasts. Clone20 osteoblast Shn3 3'UTR firefly luciferase, 24 h. inhibition, % at 12.5 µM. hit rate 0.52% among 360,000. AID 588674;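 active = mean inhibition of at least 75% with every replicate also reaching 75%; inconclusive = mean inhibition at least 75% but some replicate below; inactive = mean inhibition below 75%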
LMP1 NFkB inh – inhibitors of Epstein-Barr LMP1-induced NF-kappaB reporter; LMP1-induced NF-kappaB luciferase reporter cells, luminescence; inhibition, % at 12.5 µM; hit rate 0.69% among 350,000; in the data active = inhibition above about 41%; inconclusive = no clear call, values can overlap the other calls
HIF-2a inh – inhibitors of HIF-2a | AID 624352 | inhibition, % at 18.8 µM | hit rate 0.72% among 360,000 | 786-0 RCC cells HIF-2a reporter, luciferase luminescence, overnight;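 active = inhibition of the luminescence signal of 40% or more relative to plate controls, in a single-dose primary screen at 18.75 µM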
Mdm2-MdmX confirm – confirmation of inhibitors of human Mdm2/MdmX interaction, set 2. SaOS-2 split-luciferase Mdm2/MdmX complementation, luminescence. shares compounds with HIF-2a inh. hit rate 99% among 740. inhibition, % at 8 µM;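 active = mean inhibition of the luminescence signal across two replicates at or above 26 percent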
Target sequence (O15151 whole entry, looked up): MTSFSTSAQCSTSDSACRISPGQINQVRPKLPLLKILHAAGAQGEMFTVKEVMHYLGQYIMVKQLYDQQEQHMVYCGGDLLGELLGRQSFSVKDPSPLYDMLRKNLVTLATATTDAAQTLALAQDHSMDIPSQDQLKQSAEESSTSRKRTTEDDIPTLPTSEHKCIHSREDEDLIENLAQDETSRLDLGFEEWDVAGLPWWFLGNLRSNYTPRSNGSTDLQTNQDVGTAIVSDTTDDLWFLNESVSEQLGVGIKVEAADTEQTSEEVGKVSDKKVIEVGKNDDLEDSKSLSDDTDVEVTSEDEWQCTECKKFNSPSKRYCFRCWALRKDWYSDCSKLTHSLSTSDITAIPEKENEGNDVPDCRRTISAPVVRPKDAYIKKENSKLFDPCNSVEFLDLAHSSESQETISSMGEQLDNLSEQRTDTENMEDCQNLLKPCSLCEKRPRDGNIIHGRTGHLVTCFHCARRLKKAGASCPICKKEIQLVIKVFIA
Target sequence (Q00987 whole entry, looked up): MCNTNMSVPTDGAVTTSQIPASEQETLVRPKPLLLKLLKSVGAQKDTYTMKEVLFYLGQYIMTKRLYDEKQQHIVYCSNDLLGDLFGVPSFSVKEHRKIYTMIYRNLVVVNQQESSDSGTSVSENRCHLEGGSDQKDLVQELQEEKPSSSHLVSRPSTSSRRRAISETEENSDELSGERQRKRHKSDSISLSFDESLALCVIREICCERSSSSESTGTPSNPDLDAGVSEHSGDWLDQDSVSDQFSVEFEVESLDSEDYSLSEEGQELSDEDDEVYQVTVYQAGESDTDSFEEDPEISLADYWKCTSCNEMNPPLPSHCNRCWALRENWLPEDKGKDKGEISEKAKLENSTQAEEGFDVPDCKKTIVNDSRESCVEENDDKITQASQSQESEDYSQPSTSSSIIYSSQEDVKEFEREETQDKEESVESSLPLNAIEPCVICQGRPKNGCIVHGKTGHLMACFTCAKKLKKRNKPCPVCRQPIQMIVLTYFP
HIF-2a inh conf – confirmation of HIF-2a inhibitors; shares compounds with HIF-2a inh; hit rate 56% among 1,800; inhibition, % at 18.8 µM; 786-0 RCC cells, HIF-2a luciferase reporter luminescence, overnight; AID 651580;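 active = mean inhibition across four replicates of at least 40 percent at the single tested concentration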
HIF-1a cs – HIF-1a inhibition counter-screen for HIF-2a hits; inhibition, % at 18.8 µM; MiaPaCa-2 HIF-1a luciferase reporter, desferoxamine, overnight; shares compounds with HIF-2a inh; hit rate 72% among 1,800;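 active = mean inhibition of the reporter signal across four replicates at the single tested dose of 50% or more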
Hits are given with their value; n = inactive; u = inconclusive; x = no result shown. Most compounds without a hit are left out; they make up all but 2.9% or so of the library.

SMILES	KKLEB cytotox	CF NFkB inh	Peg3 promoter	Shn3 inh set2	LMP1 NFkB inh	HIF-2a inh	HIF-2a inh conf	HIF-1a cs	others
O=C(O)c1ccc(Sc2nnnn2-c2ccccc2)c([N+](=O)[O-])c1	n	n	n	n	n	n	x	x
COc1ccc(C)cc1N1C(=N)/C(=C2/Nc3ccccc3S2)C(c2ccccc2)C1=O (stereo unspecified)	n	n	91	n	n	83	n	88
CCOc1nc(NCCc2ccc(OC)c(OC)c2)nc(N2CCN(c3ccc(OC)cc3)CC2)n1	n	n	n	n	n	n	x	x
NC(=O)c1sc2nc3c(c(-c4cccs4)c2c1N)CCCCC3	-51	91	n	n	72	n	x	x	Mdm2-MdmX confirm=95
Cc1cc(=O)oc2c3c(cc(OCC(=O)NCc4ccccc4)c12)OC(C)(C)CC3	n	n	n	n	n	n	x	x
COC(=O)c1ccc(Sc2nnnn2-c2ccccc2)c([N+](=O)[O-])c1	n	n	n	n	n	40	n	n
O=C(C#Cc1ccccc1)c1ccco1	-64.3	98.6	104.7	95.2	n	40.2	90.4	103.5	Mdm2-MdmX confirm=102.7
CCOC(=O)/C(C#N)=C\c1cccnc1	n	n	n	n	n	n	x	x
Cc1ccc(S(=O)(=O)c2ncccc2[N+](=O)[O-])cc1	-65	102	102	96	n	72	47	n	Mdm2-MdmX confirm=100
CC(=O)N(C)C1=C(N2CCOCC2)C(=O)c2ccccc2C1=O	n	n	83	n	n	n	x	x	Mdm2-MdmX confirm=75
O=C(Nc1ccc(Cl)c(S(=O)(=O)N2CCOCC2)c1)c1n[nH]c(=O)c2ccccc12	n	n	n	n	n	n	x	x
COc1ccccc1CCC(=O)Nc1ncc(C)s1	n	n	n	n	n	n	x	x
O=C(/C(=C\c1ccccc1)c1nc2ccccc2[nH]1)c1ccc(Cl)cc1	n	n	87	n	n	64	n	100
COc1ccc(CNC(=O)CN2C(=O)NC(C)(c3cccc(Br)c3)C2=O)cc1 (stereo unspecified)	n	n	n	n	n	n	x	x
Nc1ccc(-c2nc3ccc(N)cc3s2)cc1	n	n	n	n	n	n	x	x
O=S(=O)(Nc1ccccc1)c1ccc(-c2cnc(C3CC3)o2)cc1	n	n	n	n	n	n	x	x
CCC(C)(C)c1ccc(OCCCC[n+]2ccc(C)cc2)c(C(C)(C)CC)c1	x	x	x	x	x	x	x	x	Mdm2-MdmX confirm=102
CN(C)CCCNc1c2ccccc2nc2ccccc12	n	n	102.0	94.3	n	n	x	x	Mdm2-MdmX confirm=102.0
O=C(O)c1ccc(N=C2c3ccccc3-c3ccccc32)cc1	n	n	n	n	n	n	x	x
O=C(CN1C(=O)c2ccccc2S1(=O)=O)c1ccc(F)cc1	n	n	58	n	69	57	64	59
O=C(/C=C\Nc1ccccn1)c1ccc(Cl)cc1	n	n	n	n	n	46	n	n
Oc1cc(-c2ccncc2)cc2cccnc12	n	n	n	89	n	n	x	x	Mdm2-MdmX confirm=101
CN(C)CCCNC(=O)C[C@H]1C[C@H](C(=O)N2CCCCC2)[C@@]2(CCc3ccccc3)c3[nH]c4ccc(Cl)cc4c3CCN2C1=O	n	n	95.0	n	n	81.1	n	103.4	Mdm2-MdmX confirm=103.2
CCNC(=O)C1(C)CCN(Cc2noc(-c3c(C)noc3C)n2)C1 (stereo unspecified)	n	n	n	n	x	n	x	x
CCOc1cc(C=NN2CCCCCC2)ccc1O	n	n	n	n	n	n	x	x
SMILES	KKLEB cytotox	CF NFkB inh	Peg3 promoter	Shn3 inh set2	LMP1 NFkB inh	HIF-2a inh	HIF-2a inh conf	HIF-1a cs	others
CC(=O)c1ccc(NC(=O)[C@@H]2CCCN2C2=NS(=O)(=O)c3ccccc32)cc1	n	n	n	n	n	n	x	x
O=C(Nc1ccccc1)C1=C(c2ccccc2)S(=O)(=O)CCS1(=O)=O	-83	85	109	95	72	72	45	86
O=C(CN1C(=O)c2ccccc2S1(=O)=O)c1ccc(Cl)cc1Cl	n	n	n	n	79	55	82	90
COc1cc(NC2c3ccccc3C(=O)N2c2ccc(C)cn2)cc(OC)c1OC (stereo unspecified)	n	n	n	n	n	n	x	x
CC(=O)Nc1ccc(-c2ccnc3c2CC(C)(C(=O)NCCc2ccccc2)O3)cc1 (stereo unspecified)	n	n	n	n	x	n	x	x
CCOC(=O)/C(=C\c1ccccc1)C(=O)c1cc(C(C)=O)c(Nc2ccccc2)s1	n	n	104	98	53	95	88	107
O=C(Nc1ccc(N2CCOCC2)c(Cl)c1)c1ccc([N+](=O)[O-])o1	n	74	106	n	n	81	n	77
CC1=C(C)/C(=N\OS(=O)(=O)c2ccccc2)C=CC1=O	n	n	106	n	n	86	x	x	Mdm2-MdmX confirm=103
